# Test results: PubChem BioAssay (Tox21)
# Results filed as inconclusive are left out. Entries that show only a call come without a potency. The source holds several records for some structures; these can differ, active in one and inactive in another. Calls of active or inactive are those of the source. Calls follow the shape of the full dose curve.
# Target: 5-hydroxytryptamine receptor 2A (Homo sapiens) (UniProt P28223)
# Assay: 5-hydroxytryptamine receptor 2A (HTR2A) small molecule agonists, cell-based qHTS assay (AID 1963587); also: nearly all actives have a fitted effect of over 30% in size
# Details: HTR2A-CHO cells, calcium flux fluorescence, agonist mode; series mostly up to 76.8 µM
# Description: National Center for Advancing Translational Sciences [NCATS]
# Division of Preclinical Innovation [DPI]
# U.S. Environmental Protection Agency [EPA]
# National Institutes of Environmental Health Sciences [NIEHS]
# National Toxicology Program [NTP]
# U.S. Food and Drug Administration [FDA]
# The HTR2A receptor is a subtype of the 5-HT2 receptor that belongs to the serotonin receptor family and is a G protein-coupled receptor (GPCR). The HTR2A-CHO cell line stably expressing human 5-hydroxytryptamine receptor 2A (HTR2A) can be used for screening agonists of interactions between 5-HT2 and its ligands. The HTR2A-CHO calcium flux assay is a homogeneous fluorescence-based assay for detecting the intracellular calcium level using FDSS kinetic plate reader system.
# HTR2A-CHO cells were dispensed at 2000 cells/3uL/well in 1536-well black-clear bottom plates using a Multidrop Dispenser. After the assay plates were incubated at a 37 C/5% CO2 incubator for 18 h, 3 uL of Dye Loading Buffer was transferred to the assay plate by a Flying Reagent Dispenser. The assay plates were incubated at 37 C for 1h. For agonist mode, 23 nL of compounds dissolved in DMSO, positive controls or DMSO only was transferred to the assay plate by a pin tool. The fluorescence intensity in the plates was measured using FDSS 7000EX kinetic plate reader for 2 min at 1 sec intervals.
# Potency is read from the fitted curve at half-maximal effect.
# 5-hydroxytryptamine receptor 2A (Homo sapiens), sequence (P28223 whole entry, looked up): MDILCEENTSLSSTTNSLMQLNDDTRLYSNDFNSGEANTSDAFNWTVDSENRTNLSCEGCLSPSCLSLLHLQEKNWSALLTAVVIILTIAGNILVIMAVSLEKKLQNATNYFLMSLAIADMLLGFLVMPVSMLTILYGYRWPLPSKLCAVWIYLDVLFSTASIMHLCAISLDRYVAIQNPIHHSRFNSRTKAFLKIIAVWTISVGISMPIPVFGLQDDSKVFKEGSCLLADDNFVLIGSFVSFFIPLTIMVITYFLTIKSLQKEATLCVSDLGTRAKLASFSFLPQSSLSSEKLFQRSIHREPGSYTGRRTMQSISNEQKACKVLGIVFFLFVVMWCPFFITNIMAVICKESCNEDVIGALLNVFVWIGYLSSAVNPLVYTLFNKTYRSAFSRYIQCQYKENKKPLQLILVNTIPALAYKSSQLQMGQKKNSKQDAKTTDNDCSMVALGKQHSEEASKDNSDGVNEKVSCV
row,Structure (SMILES),Potency
1,C=CC(=O)OCCCC,inactive
2,CCCOC(=O)NCCCN(C)C,inactive
3,Oc1ccc(Cl)cc1Cc1cc(Cl)ccc1O,inactive
4,CC(O)COc1ccccc1 (stereo not given),inactive
5,Nc1ncnc2nc[nH]c12,inactive
6,CCCOC(=O)c1ccccc1,inactive
7,CCCCC(C=O)CC (stereo not given),inactive
8,CC(O)CC(C)(C)O (stereo not given),inactive
9,CCCCNC(=O)NS(=O)(=O)c1ccc(C)cc1,inactive
10,C/C=C(C)/C=C/C=C(C)C,inactive
11,CCC(Cc1c(I)cc(I)c(N)c1I)C(=O)O (stereo not given),inactive
12,O=NO,inactive
13,C=C1C2CCC(C2)C1(C)C (stereo not given),inactive
14,CCCCCCCCCCCC[N+](C)(C)C,inactive
15,CCc1cccc(O)c1,inactive
16,O=C(O)c1ccc(C(=O)O)cc1,inactive
17,CC(=O)OCc1ccc2c(c1)OCO2,inactive
18,Cc1cccc(C)c1,inactive
19,Nc1ccc(Cl)cc1Cl,inactive
20,Cc1ccc(C)c(S(=O)(=O)O)c1,inactive

row,Structure (SMILES),Potency
1,O=C(c1ccccc1)c1ccc(O)c(O)c1O,inactive
2,CCCCCCCCCCCCO,inactive
3,NC1CCCCC1,1.96 µM (active) and inactive
4,CC(=O)N[C@@H](CS)C(=O)O,inactive
5,NCCN,inactive
6,NC(=NCCCCCCN=C(N)/N=C(\N)Nc1ccc(Cl)cc1)/N=C(\N)Nc1ccc(Cl)cc1,inactive
7,CCCC(=O)O,inactive
8,c1ccc(Nc2ccccc2)cc1,inactive
9,Nc1ccc(C(=O)O)cc1,inactive
10,C[Si]1(C)O[Si](C)(C)O[Si](C)(C)O[Si](C)(C)O1,inactive
11,CN(C)c1ccc(C(=C2C=CC(=[N+](C)C)C=C2)c2ccccc2)cc1,inactive
12,CCCCCCCC(=O)O,inactive
13,C=C(C)C(=O)OCCOC(=O)C(=C)C,inactive
14,N[C@@H](Cc1cc(I)c(Oc2cc(I)c(O)c(I)c2)c(I)c1)C(=O)O,inactive
15,Cc1cccc2n[nH]nc12,inactive
16,Cc1ncc(CO)c(CO)c1O,inactive
17,COC(C)COC(C)COC(C)CO (stereo not given),inactive
18,CCCCCCO,inactive
19,Nc1ccc(S(=O)(=O)c2ccc(N)cc2)cc1,inactive
20,CCC(=O)O,inactive
